{"source": "PubChem BioAssay (NCATS)", "note": "Inconclusive results are not listed. Activity calls are given as the source filed them. Calls follow the shape of the dose curve; as a rule, active = well fitted cell-killing curve with a large enough effect; inconclusive = small, poorly fitted or top-dose-only effect, or effect the other way; inactive = no such curve, though single readings can be large or run the other way. Potency is read from the fitted curve at half-maximal effect."}
{"experiment": "Quantitative High-Throughput drug screen in 47 multiple myeloma cell lines against the NCATS MIPE library collection: XG1_PLB cell viability assay (AID 1919866); also: nearly all actives have a fitted effect of over 35% in size", "settings": "CellTiter-Glo ATP, 48 h; series mostly up to 45.8 µM; viability: at the top concentration", "source_text": "PI: Beverly A. Mock Ph.D.\nLaboratory of Cancer Biology and Genetics,\nCenter for Cancer Research, National Cancer Institute,\nNational Institute of Health, Bethesda, Maryland\nDrug resistance and disease progression are common in multiple myeloma (MM) patients, underscoring the need for new therapeutic combinations. […] We hypothesized that effective combinations would reduce MYC expression and enhance p16 activity. […] These preclinical data identify potentially useful drug combinations for evaluation in drug-resistant MM and reveal potential mechanisms of combined drug sensitivity.\nDescribed herein is the primary MIPE qHTS used to cherrypick compounds. Validated compounds were then further tested for potential synergistic activiy.\n[1] Peat TJ, Gaikwad SM, Dubois W, Gyabaah-Kessie N, Zhang S, Gorjifard S, Phyo Z, Andres M, Hughitt VK, Simpson RM, Miller MA, Girvin AT, Taylor A, Williams D, D'Antonio N, Zhang Y, Rajagopalan A, Flietner E, Wilson K, Zhang X, Shinn P, Klumpp-Thomas C, McKnight C, Itkin Z, Chen L, Kazandijian D, Zhang J, Michalowski AM, Simmons JK, Keats J, Thomas CJ, Mock BA. Drug combinations identified by high-throughput screening promote cell cycle transition and upregulate Smad pathways in myeloma. Cancer Lett. 2023 Aug 1;568:216284. doi: 10.1016/j.canlet.2023.216284. Epub 2023 Jun 24. PMID: 37356470; PMCID: PMC10408729.\nSEQUENCE No. (e.g., 1, 2, 3, etc.); […] (e.g., Cells, Incubation, Reagent, etc.); VALUE and DESCRIPTION.\n1; Cells; 5 uL; white, solid bottom 1536-well Greiner assay plate.\n2; Compounds; 23 nL; Kalypsis pin tool (Wako USA) equipped with a 1536-well pin head to transfer to the assay plates.\n3; Incubation; 48 hours; 37C incubation.\n4; Reagent;5uL; CellTiter Glo (Promega).\n5; Detector; 425V; Luminescence; Viewlux PerkinElmer.\nNOTES (numbers refer to Sequence numbers above)\n1. The cell-based screening methods employed in this study were like those previously published. Briefly, the corresponding myeloma cell lines were screened in 1,536-well plates with 500 cells, 5-uL per well for inhibition of cell viability (assessed by measuring ATP levels with CellTiterGlo).\n2. NCATS MIPE 4.0 library of approved and investigational drugs were added using the Kalypsis pin tool. Wells treated with DMSO only for 100% viability and media only for 0% viability were used as controls.\n3. The assay plates were covered and incubated for 48 hours in a 37C, 5% CO2 incubator with controlled humidity.\n4. After 48 hours, CellTilter-GloTM luminescent substrate mix (Promega) reagent was added to the assay plate and plates we incubated for 5 min at room temperature.\n5. Signal was measured as median relative luminescence units on a ViewLux (PerkinElmer) multiplate reader.\n[1] Heske CM, Davis MI, Baumgart JT, Wilson K, Gormally MV, Chen L, Zhang X, Ceribelli M, Duveau DY, Guha R, Ferrer M, Arnaldez FI, Ji J, Tran HL, Zhang Y, Mendoza A, Helman LJ, Thomas CJ. Matrix Screen Identifies Synergistic Combination of PARP Inhibitors and Nicotinamide Phosphoribosyltransferase (NAMPT) Inhibitors in Ewing Sarcoma. Clin Cancer Res. 2017 Dec 1;23(23):7301-7311. doi: 10.1158/1078-0432.CCR-17-1121. Epub 2017 Sep 12. PMID: 28899971; PMCID: PMC6636827."}
{"smiles": "COc1ccc(C(=O)c2c(C)n(CCN3CCOCC3)c3ccccc23)cc1", "viability": "112% (inactive)"}
{"smiles": "C=C(C)[C@H]1Cc2c(ccc3c2O[C@@H]2COc4cc(OC)c(OC)cc4[C@@H]2C3=O)O1", "Potency": "264 nM (active)"}
{"smiles": "C#CCN(C)[C@H](C)Cc1ccccc1", "viability": "95.3% (inactive)"}
{"smiles": "COC[C@@H](NC(C)=O)C(=O)NCc1ccccc1", "viability": "131% (inactive)"}
{"smiles": "CCCC(C)(COC(N)=O)COC(=O)NC(C)C", "note": "(centres undefined)", "viability": "113% (inactive)"}
{"smiles": "O=C(O)C(=O)c1cn(Cc2ccccc2)c2ccc(-c3ccc(OC(F)(F)F)cc3)cc12", "Potency": "9350 nM (active)"}
{"smiles": "CC1=C2C[C@@H]3[C@@H](CC=C4C[C@@H](O)CC[C@@]43C)[C@@H]2CC[C@]12O[C@H]1C[C@H](C)CN[C@H]1[C@H]2C", "viability": "102% (inactive)"}
{"smiles": "Cn1cc(C2=C(c3cn(C4CCN(Cc5ccccn5)CC4)c4ccccc34)C(=O)NC2=O)c2ccccc21", "Potency": "5260 nM (active)"}
{"smiles": "CNC(=O)c1ccc(N2C(=S)N(c3ccc(C#N)c(C(F)(F)F)c3)C(=O)C23CCC3)cc1F", "Potency": "1320 nM (active)"}
{"smiles": "COC[C@H]1OC(=O)c2coc3c2[C@@]1(C)C1=C(C3=O)C2CCC(=O)[C@@]2(C)C[C@H]1OC(C)=O", "note": "(some centres undefined)", "Potency": "1480 nM (active)"}
{"smiles": "Cc1sc2c(c1C)C(c1ccc(Cl)cc1)=N[C@@H](CC(=O)OC(C)(C)C)c1nnc(C)n1-2", "Potency": "187 nM (active)"}
{"smiles": "N[C@@H](Cc1ccc(N(CCCl)CCCl)cc1)C(=O)O", "Potency": "7430 nM (active)"}
{"smiles": "Fc1ccc(C(OCCN2CCN(CCCc3ccccc3)CC2)c2ccc(F)cc2)cc1", "Potency": "7430 nM (active)"}
{"smiles": "O=C1CC[C@@]2(O)[C@H]3Cc4ccc(O)c5c4[C@@]2(CCN3CC2CC2)[C@H]1O5", "viability": "122% (inactive)"}
{"smiles": "C[C@@H]1[C@@H](CC(C[C@H]2O[C@@H]3O[C@]4(C)CC[C@@H]5[C@H](C)CC[C@@H]([C@H]2C)[C@@]35OO4)C[S+](=O)([O-])c2ccc(COC(=O)N(C)C)cc2)O[C@@H]2O[C@]3(C)CC[C@H]4[C@H](C)CC[C@@H]1[C@@]24OO3", "note": "(some centres undefined)", "Potency": "296 nM (active)"}
{"smiles": "CN(C)CCN(C)CCc1ccc(Cl)c(Cl)c1", "viability": "130% (inactive)"}
{"smiles": "C[C@@H]1O[C@@H](O[C@H]2C[C@@H](O)[C@]3(CO)[C@H]4[C@H](O)C[C@]5(C)[C@@H](C6=CC(=O)OC6)CC[C@]5(O)[C@@H]4CC[C@]3(O)C2)[C@H](O)[C@H](O)[C@H]1O", "Potency": "7.4 nM (active)"}
{"smiles": "CN(C)[C@@H]1C(=O)C(C(N)=O)=C(O)[C@@]2(O)C(=O)C3=C(O)c4c(O)cccc4[C@@](C)(O)[C@H]3C[C@@H]12", "viability": "101% (inactive)"}
{"smiles": "COc1ccc2c(c1OC)CN1CCc3cc4c(cc3C1C2)OCO4", "note": "(centres undefined)", "Potency": "14800 nM (active)"}
{"smiles": "CN1CCN(C(=O)O[C@H]2c3nccnc3C(=O)N2c2ccc(Cl)cn2)CC1", "viability": "119% (inactive)"}
{"smiles": "Cn1c(CCCC(=O)O)nc2cc(N(CCCl)CCCl)ccc21", "Potency": "14800 nM (active)"}
{"smiles": "CN(C)CCc1ccc(O)cc1", "viability": "121% (inactive)"}
{"smiles": "CC(O)(CS(=O)(=O)c1ccc(F)cc1)C(=O)Nc1ccc(C#N)c(C(F)(F)F)c1", "note": "(centres undefined)", "Potency": "166 nM (active)"}
{"smiles": "CNCC(O)c1ccc(O)cc1", "note": "(centres undefined)", "viability": "81.9% (inactive)"}
